# This is a sample that favours compounds with a hit; in the whole collection about 8.5% have one here.
# JMJD2E inh: inhibitors of human JMJD2E histone demethylase | B2RXH2 | Potency, µM (titrated, usually from 57.1 µM), hits mostly inhibitors | hit rate 1.6% among 230,000 | JMJD2E catalytic domain, FDH-coupled NADH fluorescence (FDH is formaldehyde dehydrogenase); note: nearly all actives have a fitted effect of over 50% in size
# Coupling enz: inhibits coupling enzyme system, counter-screen for aldolase hits; hit rate 0.67% among 290,000; coupling enzyme system counterscreen, AmpLite Red fluorescence; AID 2472; activity change, negative = inhibition, % at 58.2 µM, hits read low; in the data active = activity change below about -30%
#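 Compounds tested against the coupling enzymes alone at 57.5 uM final; readout was AmpLite Red fluorescence (525/598 nm) after 20 min at RT.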
# NPSR antag: neuropeptide S receptor (human) antagonism, cAMP | Q6W5P4 | CHO-NPSR cells, cAMP TR-FRET, antagonist mode | Potency, µM (titrated, usually from 38.3 µM), most hits filed as inhibitors | hit rate 1% among 220,000 | AID 1461; active = well fitted curve in the direction sought with a large enough effect; inconclusive = small, poorly fitted or top-dose-only effect, or another doubt; inactive = no such curve, though single readings can be large; an effect the other way counts as inactive or inconclusive; note: nearly all actives have a fitted effect of over 50% in size
# GoLoco inh red: blocks human Gai1 binding to RGS12 GoLoco peptide, red readout; hit rate 0.44% among 230,000; AID 880; Gai1:RGS12 GoLoco peptide FP, rhodamine, 10 min; P63096; Potency, µM (titrated, usually from 61.6 µM), most hits filed as inhibitors; active = well fitted inhibition curve with a large enough effect, not every such curve was filed as active; inactive = no such curve, though single readings can be large or run the other way; note: nearly all actives have a fitted effect of over 30% in size
# Target sequence (P63096 whole entry, looked up): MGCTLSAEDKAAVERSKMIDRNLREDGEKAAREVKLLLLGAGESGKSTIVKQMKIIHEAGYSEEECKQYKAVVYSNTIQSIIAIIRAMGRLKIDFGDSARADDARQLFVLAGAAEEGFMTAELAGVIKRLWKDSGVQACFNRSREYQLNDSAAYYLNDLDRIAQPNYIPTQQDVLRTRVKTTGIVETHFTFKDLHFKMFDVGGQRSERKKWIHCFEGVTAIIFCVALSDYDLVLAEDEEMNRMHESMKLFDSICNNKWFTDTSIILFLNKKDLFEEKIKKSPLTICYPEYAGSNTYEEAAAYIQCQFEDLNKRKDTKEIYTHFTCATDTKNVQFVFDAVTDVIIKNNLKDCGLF
# ALDH1A1 block: inhibitors of human aldehyde dehydrogenase 1A1 | Potency, µM (highest dose often 75.3 µM), most hits filed as inhibitors | P00352 | Purified ALDH1A1, NADH fluorescence, propionaldehyde substrate | hit rate 7.3% among 220,000
# Sfp PPTase inh: blocks B. subtilis Sfp PPTase activity | Q9F4F7 | Biochemical Sfp PPTase activity, qHTS | Potency, µM, most hits filed as inhibitors | hit rate 3.5% among 310,000 | AID 1490; active = well fitted curve in the direction sought with a large enough effect; inconclusive = small, poorly fitted or top-dose-only effect, or another doubt; inactive = no such curve, though single readings can be large; an effect the other way counts as inactive or inconclusive;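 note: the enzyme is Sfp with the accession as filed and its product quenches rhodamine fluorescence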
#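 Step 1, compound plus 15 nM Sfp-PPTase, 15 min, room temperature. Step 2, add rhodamine-CoA (5 uM) and BHQ-2-YbbR (12.5 uM). Step 3, read 525/598 nm fluorescence at 0 and 30 min.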
# Hits are given with their value; - = inactive; ? = inconclusive; . = no result given; [ ] = remark or other dose. Unless noted, calls come from the whole dose curve; as a rule, active = well fitted inhibition curve with a large enough effect (not every such curve was filed as active); inconclusive = small, poorly fitted or top-dose-only effect, or another doubt; inactive = no such curve, though single readings can be large or run the other way.
SMILES,JMJD2E inh,Coupling enz,NPSR antag,GoLoco inh red,ALDH1A1 block,Sfp PPTase inh
Cc1cc(C(=O)Nc2nc(C)c(C(=O)N(C)C)s2)ccc1[N+](=O)[O-],-,-,-,-,-,-
Nc1nnc(CC(=O)N/N=C/c2cccc([N+](=O)[O-])c2)s1,-,-,-,-,-,50µM
O=C(Nc1ccc(F)cc1)Nc1ccc(NC(=O)c2ccccc2O)cc1,?,-,-,-,.,-
Cc1ccc(CN(C(=O)COc2cccc(C)c2C)C2CCS(=O)(=O)C2)o1 (configuration not stated),.,.,.,.,.,-
CC(=O)C1=C(C)NC(SCC(=O)Nc2nc3ccccc3s2)=C(C#N)C1c1ccc(Cl)cc1 (configuration not stated),?,-,-,.,?,40µM
COc1cc(/C=N/Nc2nnc3c(n2)[nH]c2ccccc23)ccc1O,-,-,-,-,-,56µM
CCOC(=O)c1cnn(-c2ccc(C(F)(F)F)cn2)c1N,-,-,-,-,-,-
O=C(CCCc1nc2ccccc2s1)NC(c1ccccc1)c1ccccc1,-,-,-,-,-,-
CCCCCCn1c2c(c(=N)c3c1CCC3)CCC2,-,-,-,-,?,-
CCN1CCS/C1=C\C=C\C1=[N+](CC)CCS1,.,-,-,-,-,-
CCCn1c(SCC(=O)Nc2sc(C)c(C)c2C#N)nnc1C(C)C,-,-,-,.,2.8µM,?
C[C@@]1(C(NC(=O)c2cccs2)c2ccc(-c3ccccc3)cc2)C[C@H]1C1CCCCC1 (some centres not stated),-,-,.,-,-,-
COc1ccc(NC(C)=O)cc1C#N,-,-,-,-,3.2µM,-
N#CN(Cc1ccccc1)Cc1ccccc1,-,-,-,-,40µM,-
COC(=O)CN1C(=O)N/C(=C/c2cc3c(cc2OC)OCO3)C1=O,-,-,-,-,7.9µM,-
O=C(O)c1ccccc1/C=N/NC(=O)c1cc(-c2ccco2)nc2ccccc12,?,-,-,-,?,10µM
CSCCC(NC(=O)c1ccc(C)o1)C(=O)O (configuration not stated),-,-,?,-,16µM,-
COc1ccc(NC(=S)N/N=C/c2cccn2Cc2ccc(F)cc2)cc1,-,-,-,-,40µM,-
O=[N+]([O-])c1ccc(O)c(/C=N/NC2=NS(=O)(=O)c3ccccc32)c1,22.4µM,-,-,-,?,-
CN(C)c1ccc(/C=C2\CCC/C(=C\c3ccccc3)C2=O)cc1,-,-,-,-,12.6µM,?
CCN1CCN(C(=S)c2ccc(Cl)c(Cl)c2)CC1,-,-,-,-,?,15.8µM
Cc1ccc(S(=O)(=O)NCC2CCC(C(=O)NC3CCCCC3)CC2)cc1 (configuration not stated),.,-,.,.,.,-
COc1ccc(-c2nc3c(c4c2C[C@H](c2ccccc2)OC4)CN(C(=O)N[C@@H](C)c2ccccc2)CC3)c(C)c1,-[11.4 µM],-,.,-[14.2 µM],3.5µM,-
Nc1ccc(C(=O)O)c(O)c1 (tested in a mixture with another compound),.,-,.,28.2µM,.,-
CCOC(=O)C1(C)C=C(Nc2ccc(OC)cc2)C(=O)N1c1ccc(OC)cc1 (configuration not stated),-,-,-,-,2.82µM,-
Cn1c(CC(=O)Nc2ccc(F)cc2)nnc1SCC(=O)Nc1nncs1,.,-,.,.,.,-
CC(C)(C)CN1CCN(Cc2cccnc2)CC1CCO (configuration not stated),.,-,.,.,.,-
CC(C)NC(=O)CCNC(=O)c1ccc(F)cc1,-,-,-,-,2.8µM,-
Cc1nc(SCC(=O)O)c(C#N)c(-c2ccco2)c1C(=O)N(C)C,-,-,-,-,.,-

# Source: PubChem (National Center for Advancing Translational Sciences (NCATS))
